# Records with an inconclusive call do not appear. Active and inactive are the calls of the source. Unless noted, calls follow the shape of the dose curve; as a rule, active = well fitted curve in the direction sought with a large enough effect; inconclusive = small, poorly fitted or top-dose-only effect, or another doubt; inactive = no such curve, though single readings can be large; an effect the other way counts as inactive or inconclusive. Numbered stars: 1 amine (or outer) side, 2 acyl side, 3 side chain; on linkers, the order of the positions; unused ones are H or OH. Bridge positions count the residues as written; N and C are the ends. Square brackets hold non-standard residues; d marks the D form. Peptide text beside a SMILES is read from it. * marks the point of attachment. ξ: configuration not given here. ΔAla(E,3-NHCONH2) = NC(=O)N/C=C(/N)C(=O)O; X1 = NC1=NCCC(C(N[*:1])C(=O)[*:2])N1; ξβ3hOrn = NCCCC(N)CC(=O)*; Dap = NC[CH](N)C(=O)O
# Key:
# [1] = biological target: Cytochrome P450 3A4 (Homo sapiens) (UniProt P08684); test: qHTS Assay for Inhibitors and Substrates of Cytochrome P450 3A4 (AID 884); also: nearly all actives have a fitted effect of over 50% in size; also: potency is read from the fitted curve at half-maximal effect; as to activity change, negative = inhibition: % is scaled to controls: 0 for no effect and ±100 for the full control effect
# Chain of Cytochrome P450 3A4 (Homo sapiens) (P08684 whole entry, looked up): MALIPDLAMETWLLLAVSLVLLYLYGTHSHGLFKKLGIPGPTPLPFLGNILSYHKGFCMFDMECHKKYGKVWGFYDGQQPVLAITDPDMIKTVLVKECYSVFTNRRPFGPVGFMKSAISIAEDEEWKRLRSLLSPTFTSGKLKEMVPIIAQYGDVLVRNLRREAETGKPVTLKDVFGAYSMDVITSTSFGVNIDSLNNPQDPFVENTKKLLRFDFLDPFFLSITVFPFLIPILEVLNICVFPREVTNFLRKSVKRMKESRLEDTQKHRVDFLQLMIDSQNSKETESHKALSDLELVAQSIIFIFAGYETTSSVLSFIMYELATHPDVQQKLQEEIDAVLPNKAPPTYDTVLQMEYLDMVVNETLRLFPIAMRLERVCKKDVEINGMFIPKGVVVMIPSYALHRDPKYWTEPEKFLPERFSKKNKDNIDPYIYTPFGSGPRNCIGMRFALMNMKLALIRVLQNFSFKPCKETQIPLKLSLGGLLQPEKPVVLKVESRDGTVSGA
# Procedure, shortened: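 Luminescent readout of luciferin produced by CYP3A4 (20 nM) dealkylation of Luciferin-PPXE, 25 uM (its KM). NADPH-driven reaction ran 60 min at RT after 10 min compound preincubation; data scaled to 57 uM ketoconazole as 100% inhibition.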
# [2] = Confirmation and Secondary Assay for Modulators of Hemoglobin Beta Chain Splicing at IVS2 654 locus (AID 910);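 also: per-well total GFP intensity by laser scanning cytometry after 2-day treatment; % of control where 0% means no effect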
# Procedure, shortened: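 HeLa cells stably carrying EGFP interrupted by mutant beta-globin IVS2-654 intron (CMV-driven) were treated with compound for 2 days at 37C; corrected splicing was scored as total peak GFP intensity per well (488 nm excitation, 500-520 nm emission).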
# [3] = Confirmation and Secondary Assay for Modulators of Hemoglobin Beta Chain Splicing at IVS2 705 locus (AID 930);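 also: HeLa cells stably expressing the EGFP-705 splicing reporter; GFP fluorescence per well restored by corrected splicing of the IVS2-705 intron in EGFP; % of control where 0% means no effect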
# Procedure, shortened: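 Fluorescence gain (488 nm laser, 500-520 nm PMT) reflects restored correct splicing of a mutant IVS2-705 intron inside EGFP in stably transfected HeLa cells after 2-day compound treatment.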
# [4] = qHTS Assay for Lipid Storage Modulators (AID 1519; calls by dose curve; as to activity change, negative = inhibition: % is scaled to controls: 0 for no effect and ±100 for the full control effect); details: Drosophila S3 cells, BODIPY lipid droplet/cell ratio, laser cytometry, cells loaded with oleic acid; for activity change, negative = inhibition: at 57.5 µM (top of the series)
# Procedure, shortened: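 Cells seeded at 5,000 per well were treated with compounds over a concentration series and loaded with oleic acid (400 uM, as added). Lipid droplet fluorescence (488 nm excitation, 500-530 nm channel) was read by laser-scanning cytometry and normalized to 20 uM Triacsin C.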
# [5] = biological target: Cytochrome P450 3A4 (Homo sapiens) (UniProt P08684); test: qHTS Assay for Activators of Cytochrome P450 3A4 (AID 885); also: nearly all actives have a fitted effect of over 65% in size
# Procedure, shortened: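 Luminescent readout of luciferin formed from 25 uM Luciferin-PPXE (KM level) by 20 nM CYP3A4 in 200 mM KPO4, with 60 min NADPH-driven reaction at room temperature after 10 min compound exposure. Ketoconazole (57 uM) defined 100% inhibition.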
# [6] = measured here: cell count channel max response
# [7] = measured here: lipid channel max response
Structure (SMILES),Potency [1],Potency [2],Potency [3],"activity change, negative = inhibition [4]","max response [4, 6] [%]","max response [4, 7] [%]",Potency [5]
CC(=O)C1CCC2C3CCC4=CC(=O)CC[C@@]4(C)C3CC[C@]12C (some centres not stated),inactive,inactive,inactive,4.88% (inactive),4.44,13.5,–
CC12CCC3c4ccc(OCc5ccccc5)cc4CCC3C1CC(O)C2O (configuration not stated),inactive,inactive,inactive,3.93% (inactive),2.78,8.16,–
C=CCCCCCCCCCCCc1ccco1,inactive,inactive,inactive,3.13% (inactive),16.1,21.7,–
CC(=O)O[C@@]1(C(C)=O)CCC2C3C=C(C)C4=CC(=O)CCC4(C)C3CCC21C (some centres not stated),inactive,inactive,inactive,3.94% (inactive),7.28,12.7,–
CC(C)CCCC(C)C1CCC2C3CC=C4CC(=O)CC[C@@]4(C)C3CC[C@@]12C (some centres not stated),inactive,inactive,inactive,3.79% (inactive),3.76,6.47,–
COC(=O)/C=C/C(C)=C/C=C/C(C)=C/C=C/C=C(C)/C=C/C=C(C)/C=C/C(=O)O,inactive,inactive,inactive,5.02% (inactive),17.2,24.2,–
CC(=O)OC1CC2C(C)(C)C(=O)C3OC3[C@]2(C)C2CC[C@@]3(C)C(c4ccoc4)OC(=O)C4OC43[C@]12C (some centres not stated),inactive,inactive,inactive,-0.845% (inactive),-15.4,-5.43,–
COC(=O)CC1C(C)(C)C(=O)C2CC3=C(CC[C@]4(C)C3=CC(=O)OC4c3ccoc3)[C@@]1(C)C2=O (some centres not stated),2510 nM (active),–,inactive,-1.73% (inactive),16,14.2,inactive
CC(C)CCCC(C)C1CCC2C3CC(O)[C@@]4(O)CC(O)CC[C@@]4(C)C3CC[C@@]12C (some centres not stated),inactive,inactive,inactive,4.13% (inactive),10.2,14.9,–
CC(CC(O)C1OC1(C)C)C1CCC2(C)C3=CCC4C(C)(C)C(=O)CCC4(C)C3CC[C@@]12C (some centres not stated),inactive,inactive,inactive,3.08% (inactive),2.59,11,–
COC(=O)c1cc(=O)c(O)c2c(O)c(O)ccc2c1,inactive,inactive,inactive,-1% (inactive),-7.53,-9.52,–
CC1=C(C(=O)O)N2C(=O)C(NC(=O)C(N)C3=CCC=CC3)C2SC1 (configuration not stated),inactive,inactive,inactive,10.8% (inactive),14,29.2,–
C[C@@]12CCC(O)C[C@H]1CCc1ccccc12 (some centres not stated),inactive,inactive,inactive,1.53% (inactive),0.578,6.01,–
CC(C)CCCC(C)C1CCC2C3=CC[C@@H]4CC(O)CC[C@@]4(C)C3CC[C@]21C (some centres not stated),inactive,inactive,inactive,-3.72% (inactive),6.46,4.39,–
Cc1c(O)cc(O)c2c(=O)c(-c3ccc(O)cc3)coc12,inactive,inactive,inactive,8.55% (inactive),16.6,28,–
Oc1cc(O)c2c(c1)OC(c1cc(O)c(O)c(O)c1)C(O)C2 (configuration not stated),inactive,inactive,inactive,12.8% (inactive),12.7,24.8,–
CC1O[C@@H](O[C@H]2C(Oc3cc(O)c4c(=O)cc(-c5ccc(O)cc5)oc4c3)OC(CO)C(O)C2O)C(O)C(O)C1O (some centres not stated),inactive,inactive,inactive,4.65% (inactive),16.6,23.3,–
Nc1nc2c(c(=O)[nH]1)N(C=O)C(CNc1ccc(C(=O)NC(CCC(=O)O)C(=O)O)cc1)CN2 (configuration not stated),inactive,inactive,inactive,6.17% (inactive),17.6,27.2,–
CCOc1cccc(C(=O)c2ccc(O)c(O)c2O)c1,inactive,inactive,inactive,3.56% (inactive),9.44,-1.04,–
"NCCCC(N)CC(=O)NCC1NC(=O)C(CO)NC(=O)C(N)CNC(=O)C(C2CCN=C(N)N2)NC(=O)/C(=C\NC(N)=O)NC1=O (stereo not drawn) (H-[Dap]S[Dap](ξβ3hOrn)[ΔAla(E,3-NHCONH2)][X1]; lactam 1-C; configuration not given here)",inactive,inactive,inactive,2.39% (inactive),15.4,21.2,–
C=CC1=C(C)/C(=C/c2[nH]c(Cc3[nH]c(/C=C4\NC(=O)C(C)=C4C=C)c(C)c3CCC(=O)O)c(CCC(=O)O)c2C)NC1=O,inactive,inactive,inactive,-0.375% (inactive),3.69,3.49,–
COc1ccc(/C=C/C(=O)c2ccc(O)cc2O)cc1,2510 nM (active),inactive,inactive,5.71% (inactive),11.7,19.5,–
CCCCCC1C(=O)CCC1CC(=O)O (configuration not stated),inactive,inactive,inactive,5.46% (inactive),21.6,28.3,–
COc1ccc(-c2coc3cc(O)ccc3c2=O)c(O)c1O,inactive,inactive,inactive,8.68% (inactive),-1.1,7.57,–
c1ccc2c(c1)CN1CCCC1=N2,inactive,inactive,inactive,5.8% (inactive),4.77,11.2,–

Structure (SMILES),Potency [1],Potency [2],Potency [3],"activity change, negative = inhibition [4]","max response [4, 6] [%]","max response [4, 7] [%]",Potency [5]
Cc1cc(O)c2c(c1O)C(=O)c1c(O)cc(C)c(O)c1C2=O,inactive,inactive,inactive,6.96% (inactive),-16.3,-8.79,–
CC(=O)OC1CC[C@]2(C)C(CC[C@@]3(C)C2C(=O)C=C2C4C(C)C(C)CC[C@@]4(C(=O)O)CCC23C)C1(C)C (some centres not stated),25100 nM (active),–,inactive,0.887% (inactive),18.2,20.8,inactive
CCCC1CC(C(=O)N[C@H](C(C)O)C2OC(SC)[C@@H](O)C(O)C2O)N(C)C1 (some centres not stated),inactive,inactive,inactive,12.2% (inactive),19.1,38.8,–
CC(CCC(=O)O)C1CCC2C3CC[C@H]4CC(O)CC[C@@]4(C)C3C=C[C@]12C (some centres not stated),inactive,inactive,inactive,5.52% (inactive),9.1,18.3,–
CCc1ccc2c(O)c3c(cc2c1C(=O)OC)C(=O)c1c(O)ccc(O)c1C3=O,inactive,inactive,inactive,12.8% (inactive),5.77,24.1,–
O=C(/C=C/c1ccccc1)c1ccc(O[C@H]2OC(CO)C(O)C(O)C2O)cc1O (some centres not stated),inactive,inactive,inactive,-0.595% (inactive),18.3,22.6,–
CC(=O)OC1CC2C(C)(C)C(O)CC[C@@]2(C)C2CC[C@@]3(C)C(c4ccoc4)OC(=O)C4O[C@@]43[C@]12C (some centres not stated),2510 nM (active),–,inactive,-1.7% (inactive),-2.48,-4.24,inactive
CC(C)=CCc1c2c(c(O)c3c(=O)c(O)c(-c4ccccc4)oc13)C=CC(C)(C)O2,–,inactive,inactive,0.956% (inactive),-0.903,-0.353,inactive
CC(C)c1c(O)ccc2c1CCC1[C@@](C)(CO)CCC[C@@]21C (some centres not stated),–,inactive,inactive,10.8% (inactive),14.4,26.5,inactive
COc1ccc(C2CC(=O)c3c(O)cc(O[C@H]4OC(COC5OC(C)C(O)C(O)[C@@H]5O)C(O)C(O)C4O)cc3O2)cc1O (some centres not stated),inactive,–,inactive,-1.5% (inactive),1.58,-1.01,–
O=c1cc(-c2ccc(O)c(O)c2)oc2ccccc12,15800 nM (active),inactive,inactive,2.38% (inactive),-4.12,2.75,–
COc1ccc2c(c1)CCC1C2CC[C@@]2(C)C(O)CCC12 (some centres not stated),inactive,inactive,inactive,6.39% (inactive),9.55,16.1,–
C/C=C(/C)C(=O)OC1C(OC(C)=O)[C@@]2(CO)C(O)C[C@@]3(C)C(=CCC4[C@@]5(C)CCC(OC6OC(C(=O)O)[C@@H](O[C@@H]7OC(CO)C(O)C(O)C7O)C(O)[C@H]6O[C@@H]6OC(CO)C(O)C(O)C6O)[C@](C)(CO)C5CC[C@@]43C)C2CC1(C)C (some centres not stated),inactive,inactive,inactive,9.44% (inactive),18,28.7,–
CC(=O)OC1CC[C@]2(C)C(CC(OC(C)=O)[C@]3(C)C2CC[C@@]2(C)C(c4ccoc4)OC(=O)C4O[C@]432)C1(C)C (some centres not stated),inactive,inactive,inactive,15.1% (inactive),12.6,25.6,–
COc1c(C(C)C)oc2cc3oc(=O)ccc3cc12,inactive,–,inactive,5.54% (inactive),15.7,22.2,–
CCCCCCCC/C=C/CCCCCCCCOP(=O)([O-])OCC[N+](C)(C)C,inactive,inactive,inactive,12.8% (inactive),12.4,28.9,–
CC(=O)O[C@@]1(C(C)=O)CCC2C3C=C(Cl)C4=CC(=O)CC[C@]4(C)C3CC[C@]21C (some centres not stated),inactive,inactive,inactive,-2.19% (inactive),-10.2,-9.83,–
C=CC(C1=CC(=O)C(OC)=CC1=O)c1ccc(O)cc1 (configuration not stated),–,inactive,inactive,12.9% (inactive),1.65,16.7,inactive
CO[C@@]1(NC(=O)CSCC#N)C(=O)N2C(C(=O)O)=C(CSc3nnnn3C)CSC21 (some centres not stated),inactive,–,inactive,5.21% (inactive),4.52,12.5,–
COc1ccc(C(=O)/C=C/c2ccccc2)cc1,inactive,inactive,inactive,8.41% (inactive),-9.97,-1.31,–
CC(=O)OC1CCC2(C)C3=C(CCC2C1(C)C)[C@]1(C)CCC(C(C)CCC=C(C)C)[C@]1(C)CC3 (some centres not stated),–,inactive,inactive,-0.993% (inactive),20.7,23.4,inactive
NCC1OC(OC2C(N)CC(N)[C@@H](O)[C@@H]2OC2O[C@H](CO)[C@@H](O[C@@H]3OC(CN)C(O)C(O)C3N)C2O)C(N)C(O)C1O (some centres not stated),inactive,inactive,inactive,9.63% (inactive),15.6,30,–
CC12CCCC(O)(C1)C1CC(C)(C)C1CC2 (configuration not stated),inactive,inactive,inactive,4.18% (inactive),-0.674,2.69,–
CCCCC(=O)O[C@@]1(C(=O)CO)C(C)CC2C3CCC4=CC(=O)C=C[C@@]4(C)[C@]3(F)C(O)C[C@]21C (some centres not stated),–,inactive,inactive,-6.08% (inactive),9.88,7.08,inactive
CC(C)CCCC(C)C1CCC2C3C(=O)C=C4CC(O)CC[C@@]4(C)C3CC[C@@]12C (some centres not stated),inactive,inactive,inactive,-2.06% (inactive),8.46,5.18,–

# Reference: PubChem BioAssay (NCATS)
